Screens (PubChem)
Sampled rows, rich in hits. Any-hit rate of the full collection: about 0.31%.
TRPML1 blocker: inhibitors of human TRPML1 channel; Q9GZU1; TRPML1-inducible cells, Ca2+ dye fluorescence, FDSS; active compounds read low; inhibition of EC80 agonist-evoked calcium signal; activity change, negative = inhibition, % (no concentration beside the values); actives 0.02% (n = 390,000); AID 624415; in the data active means activity change below about -50%; inconclusive means between about -30% and that limit;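 further: stimulus is agonist 54-4 at its EC80 concentration; on the % scale 0 is the no-effect control and ±100 the full control effect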
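Calcium fluorescence in TRPML1-DL cells induced overnight with Tet: a 110 s read after compound pin addition, then a 110 s antagonist read after challenge with 54-4 at 4 uM final (EC80).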
TRPV1 agonist: agonists of human vanilloid receptor 1 (TRPV1). Q8NER1. TRPV1-expressing cells, Fluo-8 calcium influx, agonist mode. actives 0.19% (n = 320,000). activation, % at 8.33 µM; in the data active means activation above about 80%; inconclusive means between about 30% and that limit; further: 0% is about no effect
Target sequence (Q8NER1 whole entry, looked up): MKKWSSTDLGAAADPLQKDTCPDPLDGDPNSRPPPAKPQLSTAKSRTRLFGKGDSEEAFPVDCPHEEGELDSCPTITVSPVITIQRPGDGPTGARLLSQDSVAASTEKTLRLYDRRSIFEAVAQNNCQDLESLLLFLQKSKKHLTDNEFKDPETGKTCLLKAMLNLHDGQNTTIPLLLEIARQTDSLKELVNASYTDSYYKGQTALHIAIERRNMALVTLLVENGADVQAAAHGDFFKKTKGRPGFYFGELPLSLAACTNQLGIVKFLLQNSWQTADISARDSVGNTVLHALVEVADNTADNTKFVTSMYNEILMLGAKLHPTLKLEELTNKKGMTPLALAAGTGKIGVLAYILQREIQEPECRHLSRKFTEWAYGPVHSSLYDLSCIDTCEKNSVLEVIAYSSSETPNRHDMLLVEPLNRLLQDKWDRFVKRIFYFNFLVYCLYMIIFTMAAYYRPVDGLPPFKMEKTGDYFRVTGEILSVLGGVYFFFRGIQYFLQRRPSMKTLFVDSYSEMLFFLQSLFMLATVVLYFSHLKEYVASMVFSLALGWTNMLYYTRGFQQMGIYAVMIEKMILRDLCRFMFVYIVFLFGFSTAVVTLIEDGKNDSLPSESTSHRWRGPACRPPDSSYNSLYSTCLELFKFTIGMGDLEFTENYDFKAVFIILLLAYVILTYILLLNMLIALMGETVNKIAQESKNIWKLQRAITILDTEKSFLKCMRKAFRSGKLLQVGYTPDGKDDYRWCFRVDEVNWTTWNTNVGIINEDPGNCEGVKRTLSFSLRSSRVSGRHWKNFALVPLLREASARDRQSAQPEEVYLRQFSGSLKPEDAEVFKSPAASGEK
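Fluo-8 calcium influx in TRPV1-expressing cells, kinetic read (ex 480/em 520 nm). Compound added and read 3 min for agonist activity, followed by capsaicin at EC20 final and 2 min further read for enhancement.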
TRPV1 potentiator: enhances activation of the human vanilloid receptor TRPV1. TRPV1-expressing cells, Fluo-8 calcium influx, capsaicin EC20 potentiation. potentiation, % at 8.33 µM. actives 0.02% (n = 320,000). AID 540277; in the data active means potentiation above about 80%; inconclusive means between about 30% and that limit; further: 0% is about no effect
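Fluo-8 calcium influx in TRPV1-expressing cells, kinetic read (ex 480/em 520 nm). Compound added and read 3 min for agonist activity, followed by capsaicin at EC20 final and 2 min further read for enhancement.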
TRPML1 agonist: agonists of human TRPML1 channel | Q9GZU1 | TRPML1-expressing cells, Ca2+ dye fluorescence, FDSS | activation, % (test concentration not listed) | actives 0.12% (n = 410,000) | AID 624414; in the data active means activation above about 50%; inconclusive means mostly about 30% to 49%; further: 0% is about no effect
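Calcium fluorescence on an FDSS kinetic reader gave the read-out. Tet-induced TRPML1-DL cells were plated overnight, dye-loaded (Ca8 with quencher, 45-90 min, room temperature, dark), then read 110 s after compound addition, and again 110 s after 4uM final 54-4 (EC80).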
Numbers without * were called inactive; u = inconclusive; x = no result shown.

SMILES | TRPML1 blocker | TRPV1 agonist | TRPV1 potentiator | TRPML1 agonist
O=C(c1ccc(-c2cccc(C(F)(F)F)c2)o1)N1CCOCC1 | 5.7 | 86.0* | -18.0 | 2.2
CN(C)c1ccc(/C=C/c2ccnc3c(-c4ccccc4)cccc23)cc1 | x | x | x | 19.2
COc1ccc(Cn2nc(-c3ccccc3)c(N3CCCCC3)cc2=O)cc1 | 1.4 | 85.0* | 14.2 | 1.4
CCC(=O)Nc1ccccc1-c1nc2ccccc2n(C(CC)C(=O)Nc2cccc(C(C)=O)c2)c1=O (centres undefined) | 7.6 | x | x | 4.4
CN(C)c1ccc(C2CCc3ccccc3N2C(=O)c2ccccc2)cc1 (centres undefined) | x | x | x | -0.8
Cc1ccc(-c2nc(CS(=O)(=O)CC(=O)NCc3ccc(Cl)cc3)c(C)o2)cc1 | 25.4 | x | x | -0.5
CC(C)(C)c1ccc(OCC(=O)Nc2ccncc2)c(Br)c1 | x | 97.1* | -2.7 | x
CCCCCCCCCCCCCCCC[n+]1ccc(/C=C/c2c(C)[nH]c3ccccc23)cc1 | x | x | x | 5.1
CCOC(=O)c1cccc(NC(=O)C2CCN(S(=O)(=O)c3c(C)noc3/C=C/c3ccc(C)cc3)CC2)c1 | -8.0 | x | x | 0.5
Cc1ccc(S(=O)(=O)Nc2cc(C(F)(F)F)ccc2N2CCOCC2)cc1C | -11.1 | 28.0 | -16.4 | 85.3*
CCCCc1ccc(NC(=O)COC(=O)c2ccccc2OCC(=O)Nc2ccc(Br)cc2)cc1 | x | x | x | -0.5
O=C1c2ccccc2CN1CCSC(=S)N1CCSCC1 | x | 90.4* | 8.6 | x
Cc1ccc(NC(=O)C2CCN(S(=O)(=O)c3ccc(Cl)c(C(F)(F)F)c3)CC2)nc1 | -8.0 | 23.9 | -20.9 | 69.0*
Cc1ccc(S(=O)(=O)Nc2ccccc2NS(=O)(=O)c2ccc(C)cc2)cc1 | x | x | x | -1.3
O=C(NCC1(c2ccccc2)CCCC1)c1ccc(Br)o1 | -16.5 | u | -16.3 | 69.7*
Cc1nnc(NC(=O)CSc2nccn2Cc2ccc(Cl)cc2)s1 | 11.8 | x | x | -0.4
N#CC1=C(N)OC2=C(CC/C2=C\c2ccccc2Cl)C1c1ccccc1Cl (centres undefined) | -9.6 | -0.2 | 17.5 | 1.5
O=C(CSCc1cc(=O)c2cc(F)ccc2[nH]1)Nc1ccccc1Cl | 13.3 | x | x | 3.2
CC[N+](CC)(CC)c1ccc(/C=C/c2ccc3ccccc3n2)cc1 | x | x | x | -0.7
Cc1oc(-c2cccs2)nc1CS(=O)CC(=O)NCCc1ccccc1 (centres undefined) | 2.6 | 87.4* | -7.8 | -0.2
CCNC(=O)C1CCN(c2nnc(C)c3c(C)n(-c4ccc(OC)cc4)nc23)CC1 | -1.7 | x | x | 1.9
O=C(Nc1ccc(S(=O)(=O)N2CCC(c3nc4ccccc4s3)CC2)cc1)c1ccccc1 | 4.3 | x | x | -0.5
O=C1c2cccnc2C(=O)N1C1CCCCC1 | -11.0 | -1.1 | 13.2 | 1.1
O=C(Nc1ccc2c(c1)CCC2)c1cccc(F)c1 | 10.3 | 97.4* | -17.0 | -0.1
Cc1ccc(S(=O)(=O)Nc2ccccc2N2CCCCC2)cc1 | -3.0 | x | x | 76.4*
SMILES | TRPML1 blocker | TRPV1 agonist | TRPV1 potentiator | TRPML1 agonist
COc1ccc(N2CCN(C3(c4ccccc4)C(=O)c4ccccc4C3=O)CC2)cc1 | -10.3 | x | x | 3.1
COc1ccc(Nc2sc(C(=O)c3ccc(Cl)cc3)c(N)c2C(=O)Nc2ccccc2OC)cc1 | 3.9 | 2.1 | 7.7 | u
CCN1CCN(S(=O)(=O)c2ccc(Cl)c(C(=O)Nc3cc(Cl)ccc3N3CCOCC3)c2)CC1 | -20.5 | 23.3 | -12.2 | 73.7*
CC(=NNC(=O)c1ccncc1)c1ccccc1O | -14.4 | x | x | 0.2
CC(=O)Nc1sc(/C(C#N)=C\c2cccc(Cl)c2)nc1-c1ccc(C)cc1 | -22.5 | u | 14.2 | 76.8*
C/C=C1\COC(C(=O)NCCOCCO)(C(F)(F)F)C=C1C=C1CCCCC1 (centres undefined) | -7.0 | x | x | 0.7
O=C(Cc1ccccc1)NCCCNC(=O)Cc1ccccc1 | 3.8 | x | x | 0.4
O=C(Nc1ccc(Br)cc1F)C(NS(=O)(=O)c1cccc2nsnc12)c1ccccc1 (centres undefined) | -8.5 | x | x | 0.5
COc1cc(OC)c(/C=C/c2cc3ccccc3c[n+]2C)c(OC)c1 | x | x | x | -0.2
CC(C)(C)c1ccc(NC(=S)NCc2cccnc2)cc1 | -12.7 | 86.4* | -30.8 | 1.8
O=c1[nH]c2ccccc2nc1/C=C(\O)c1cccs1 | -16.6 | u | -17.3 | 78.7*
CC(O)CN(CC(C)O)c1ccc2c(c1)Cc1cc([N+](=O)[O-])ccc1-2 (centres undefined) | 6.2 | x | x | 82.5*
O=C(CN1CCN(CC(=O)Nc2ccccc2Cl)CC1)NCC1(N2CCOCC2)CCCCC1 | -10.4 | -0.3 | 3.2 | 98.2*
CC(=O)N1CCN(c2ccc(NC(=O)c3cccc(Cl)c3Cl)cc2)CC1 | -15.9 | 3.4 | -57.9 | 0.1
Cc1nc(Nc2cccc(Cl)c2)c2oc3ccccc3c2n1 | 5.2 | 85.8* | 13.7 | 1.0
Cc1nc(N2CCCCC2)c2c(C)c(C(=O)Nc3ccccc3C(F)(F)F)sc2n1 | 4.4 | 89.5* | -20.9 | 1.3
CC(C)(C)n1ncc2c(=O)n(Cc3ccccc3C(F)(F)F)cnc21 | -4.6 | x | x | 4.5
O=C1CSC(=S)N1/N=C/c1cc(Br)c(O)c(Br)c1 | -13.3 | u | -11.4 | 58.9*
CCCCCCCCCC[n+]1ccc(/C=C/c2c[nH]c3ccccc23)cc1 | x | x | x | 68.3*
COc1cccc(CNCCSc2nnnn2C)c1OCc1ccccc1 | 8.7 | x | x | -1.2
CCOc1ccccc1NC(=O)CSc1nc2cc(OC)c(OC)cc2c2nc(CCn3c(C)nc4ccccc43)nn12 | -14.5 | x | x | 0.9
CCN(CC)C1=CC2=CC(=C(C#N)C#N)CCC2CC1 (centres undefined) | u | 0.0 | 7.3 | 105.4*
CC(C)(C)n1ncc2c(=O)n(Cc3c(F)ccc(Cl)c3Cl)cnc21 | 6.3 | x | x | 2.3
Cc1ccccc1NC(=O)c1ccc(-c2ccc(Cl)cc2Cl)o1 | -50.6* | 14.9 | 3.0 | 3.4
Cc1cc2oc(C(=O)Nc3cccnc3)c(C)c2cc1C | 13.6 | 85.0* | 0.2 | -0.3
SMILES | TRPML1 blocker | TRPV1 agonist | TRPV1 potentiator | TRPML1 agonist
CCCNC(=O)Cn1c(=O)/c(=C\c2ccc(-c3ccc([N+](=O)[O-])cc3)o2)s/c1=C\C(=O)C(C)(C)C | -12.7 | u | 18.0 | 127.1*
COc1ccc(S(=O)(=O)c2c(SC)nn(CC(=O)Nc3ccc(C)c(Cl)c3)c2N)cc1 | -15.7 | x | x | 0.4
COc1ccc(-n2nc(C(=O)NCC(=O)NCCCN3CCCCCC3)c3ccccc3c2=O)cc1Cl | -9.7 | -2.1 | 81.0* | 0.0
N=C1/C(=C\c2coc3ccccc3c2=O)C(=O)N=C2SC=CN12 | -7.4 | u | -0.4 | 71.6*
CC(=O)Nc1cc(O)c2nonc2c1O | x | x | x | -0.4
NC(=O)c1cc2ccccc2oc1=NCc1ccccc1 | -1.6 | 27.6 | -25.3 | -0.3
COc1cccc(NC(=O)CCc2c(C)nc3c4cccnc4nn3c2C)c1 | -13.7 | x | x | 0.3
CC(C)(C)c1ccc(C(=O)Nc2ccc(C=C(C#N)C#N)cc2)cc1 | 13.9 | 89.4* | -16.3 | 0.1
O=C(CN1CCN(CC(=O)Nc2ccccc2Cl)CC1)NCC1(N2CCCCC2)CCCCC1 | -12.1 | -0.3 | 16.4 | 1.4
CC(C)(C)c1ccc(OCCNC(=O)Cc2ccc(F)cc2)cc1 | -12.6 | 90.6* | 8.6 | -0.3
